PubChem BioAssay (NCI)
Compounds without any hit were thinned out: in the full panel of roughly 83,000, 20% have a hit.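 Activity criterion: percent growth below 10, measured after cells in 96-well plates were exposed to a single compound concentration for 48 hours.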 A number with no mark means an inactive call. The source made the active and inactive calls.

Key:
Assay in all cases: NCI-60 one-dose screen, 48 h (100 = growth as untreated, 0 = no growth, -100 = all killed)
Conditions in all cases: 10 µM unless noted
EKVX NSCLC = system: EKVX NSCLC
SN12C renal = system: SN12C renal
UO-31 renal = system: UO-31 renal
TK-10 renal = system: TK-10 renal
ACHN renal = system: ACHN renal
A498 renal = system: A498 renal
CCRF-CEM leukemia = system: CCRF-CEM leukemia
MOLT-4 leukemia = system: MOLT-4 leukemia

SMILES | growth (EKVX NSCLC) | growth (SN12C renal) | growth (UO-31 renal) | growth (TK-10 renal) | growth (ACHN renal) | growth (A498 renal) | growth (CCRF-CEM leukemia) | growth (MOLT-4 leukemia)
COCCOCCOCc1n(Cc2ccc3ccccc3n2)c2ccccc2[n+]1Cc1ccc2ccccc2c1 | 31% | 5.5% (active) | 79.2% | -8.46% (active) | 71.1% | -15.8% (active) | 1.17% (active) | -20.5% (active)
CC(C)NCCCCCNc1cc(O)cc2cccnc12 | -8.81% (active) | 59% | 88.4% | 124% | 102% | 79.1% | 94.3% | 16%
CCCCc1n(Cc2ccc3ccccc3n2)cc[n+]1Cc1ccc2ccccc2n1 | 50.9% | 4.6% (active) | 83.5% | 27.6% | 96.1% | 7.39% (active) | 23.3% | 14.9%
Cc1ccc(NC(=O)c2[nH]c(SCCN(C)C)nc2-c2ccc(F)cc2)cc1Nc1ccc2ncn(C)c(=O)c2c1 | 75.2% | 64.6% | 31.4% | 63% | 69% | 61.2% | 61.6% | 41.2%
Cc1ccc(NC(=O)c2nc(S(C)=O)oc2-c2ccc(F)cc2)cc1Nc1nccc(-c2cccnc2)n1 (configuration not stated) | 73.8% | 38.7% | 84.5% | 130% | 31.5% | 107% | 2.57% (active) | 0.215% (active)
NNC(=O)Cc1ccccc1 | 81.2% | 93.4% | 76.2% | 111% | 78.9% | 97.2% | 57.1% | 79.9%
CNC(=O)c1cc(Oc2ccc(NC(=O)c3nc(S(C)(=O)=O)sc3-c3ccc(F)cc3)cc2)ccn1 | 77.8% | 97.5% | 87.5% | 77% | 90.8% | 99.6% | 85.9% | 83.1%
c1ccc(-c2[nH]c3ccccc3c2-c2ccccc2)cc1 | 77.1% | 91.8% | 88.6% | 107% | 93.2% | 92.8% | 47.6% | 66.2%
COc1ccc(/C=C(/C(=O)N2CCN(c3ccccc3)CC2)c2cc(OC)c(OC)c(OC)c2)cc1O | 41% | 31.4% | 45.6% | 64% | 33.1% | -3.6% (active) | 8.16% (active) | 8.78% (active)
CCOc1ccc([C@@H]2[C@@H](Oc3ccccc3)C(=O)N2c2cc(OC)c(OC)c(OC)c2)cc1 | 43.5% | 31.4% | 35.3% | 48.1% | 25.3% | -9.61% (active) | 7.6% (active) | 5.59% (active)
Cc1n(Cc2ccc3ccccc3n2)cc[n+]1Cc1ccc2ccccc2c1 | 48.3% | 1.98% (active) | 81% | 37.8% | 88.5% | -2.15% (active) | 16.3% | 5.13% (active)
CNC(=O)c1cc(Oc2ccc(NC(=O)c3[nH]c(SC)nc3-c3ccc(F)cc3)cc2)ccn1 | 63.7% | 39.2% | 60.5% | 88.3% | 39.8% | 61.1% | 85.3% | 38.4%
O=c1[nH]c2cc(Cl)c(Cl)cc2o1 | 68.3% | 95.5% | 99.6% | 113% | 104% | 92.7% | 118% | 106%
COc1ccc(/C(=C\c2cc(OC)c(OC)c(OC)c2)C(=O)N2CCN(c3ccccc3)CC2)cc1O | 94.7% | 93.8% | 69.7% | 103% | 98.3% | 94% | 85.5% | 91.3%
O=C(O)/C=C(\c1nc2ccc([N+](=O)[O-])cc2[nH]1)c1cc(Cl)ccc1O | 17.6% | 13.1% | 17% | 27.4% | 12.5% | 7.28% (active) | 0.888% (active) | -4.02% (active)
Cc1ccc(NC(=O)c2nc(S(C)(=O)=O)oc2-c2ccc(F)cc2)cc1Nc1ccc2ncn(C)c(=O)c2c1 | 72.7% | 67.7% | 72.5% | 90.8% | 48.4% | 130% | 16.3% | -5.15% (active)

SMILES | growth (EKVX NSCLC) | growth (SN12C renal) | growth (UO-31 renal) | growth (TK-10 renal) | growth (ACHN renal) | growth (A498 renal) | growth (CCRF-CEM leukemia) | growth (MOLT-4 leukemia)
Cc1[nH]n(C(=O)c2ccncc2)c(=O)c1N=Nc1ccc(O)c(C(=O)O)c1 | 127% | 93.6% | 78.9% | 83.2% | 106% | 110% | -36.1% (active) | 87.4%
O=c1[nH]cnc2nc[nH]c12 | 81.6% | 96.7% | 94.2% | 115% | 103% | 87.9% | 120% | -45.9% (active)
COc1ccc(/C(=C\c2cc(OC)c(OC)c(OC)c2)C(=O)N2CCNCC2)cc1 | 105% | 101% | 83.4% | 94.6% | 98% | 85.6% | 96.1% | 87.2%
Cc1n(Cc2ccc3ccccc3n2)cc[n+]1Cc1ccc2ccccc2n1 | 80.7% | 77.9% | 87.3% | 80.8% | 103% | 88.5% | 76.2% | 98.3%
COc1ccc([C@@H]2[C@@H](Oc3ccccc3)C(=O)N2c2cc(OC)c(OC)c(OC)c2)cc1F | 34.6% | 24.6% | 24.4% | 44.7% | 21.5% | -9.03% (active) | 8.73% (active) | 6.79% (active)
CCCCN(CCCC)CCCN=c1nc2c(c(N)n1-c1ccccc1)c(=S)n(-c1ccccc1)c(=S)n2-c1ccccc1 | -74.2% (active) | -99.2% (active) | -80.9% (active) | -89.6% (active) | -95.8% (active) | -100% (active) | -78.4% (active) | -55.8% (active)
Cc1ccc2oc(=O)cc(-c3nc4ccc([N+](=O)[O-])cc4[nH]3)c2c1 | 62.6% | 59.7% | 51.7% | 62% | 63% | 43.7% | 51.6% | 39.6%
Fc1cc(-c2nnc3sc(-c4ccc(Cl)cc4)nn23)c(Cl)cc1Cl | 96.2% | 103% | 78.1% | 99.9% | 101% | 97.8% | -75.3% (active) | 60.6%
Cc1cc(O)c(C2=NN(c3ccc(S(N)(=O)=O)cc3)C(c3ccc(Cl)cc3)C2)c(C)c1Cl (configuration not stated) | 49.7% | 36.1% | 66.6% | 80% | 58.7% | 87.2% | 11.6% | 14.3%
c1ccc2c(c1)cnc1ccccc12 | 115% | 95.5% | 95.2% | 116% | 100% | -7.57% (active) | 97.8% | 
COc1ccc(/C=C(/C(=O)N2CCN(c3ccccc3)CC2)c2cc(OC)c(OC)c(OC)c2)cc1N | 41.1% | 40.1% | 52.1% | 63.5% | 35.1% | -2.34% (active) | 8.84% (active) | 10.1%
O=C(Nc1ccc(Oc2ccc(NC(=O)Nc3ccccc3Cl)cc2)cc1)Nc1ccccc1Cl | 76.5% | 44.1% | 20.1% | 75.1% | 67.4% |  | 42.4% | 
CC(=O)c1cc(C(=O)c2ccc3c(c2)Sc2ccccc2N3)c2c(C)cccn12 | 38.1% | 35.5% | 34.1% | 56.9% | 32.4% | -5.33% (active) | 16.3% | 12%
O=c1cc(N2CCOCC2)oc2c(-c3ccc4c(c3)OCCO4)csc12 | 9.76% (active) | 20.2% | 1% (active) | -14.5% (active) | 6.19% (active) | -41% (active) | 28% | 4.69% (active)
COc1ccc([C@@H]2[C@@H](Cl)C(=O)N2c2cc(OC)c(OC)c(OC)c2)cc1C | 44.2% | 31.2% | 38.8% | 71.3% | 31.6% | -7.32% (active) | 9.56% (active) | 8.89% (active)
COc1cc(/C=C/c2ccc3c(Br)cc(Br)c(O)c3n2)ccc1O | 23.1% | 52.8% | 0.12% (active) | 30.3% | 22% | -4.9% (active) | -24.5% (active) | 
